Rows were chosen to be rich in hits. Some 21% of all compounds tested hit in one or more screens of this group.
Pf growth 48h: P. falciparum growth inhibition at 48 hours (one generation). P. falciparum luciferase growth in erythrocytes, 48 h. Potency, µM (top dose mostly 28.7 µM), hits mostly inhibitors. 310,000 compounds, 5.9% hits
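Luciferase-expressing parasites in RBCs, 2% Hct / 0.1% parasitemia final; RPMI 1640 + 0.5% Albumax; 37 C, 5% CO2, one generation; luminescence read-out, lower signal = inhibition.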
Cycloheximide cs: counter-screen for Shiga toxin inhibitors: cycloheximide protein synthesis inhibition. 300,000 compounds, 12% hits. cell reporter, cycloheximide protein synthesis inhibition counterscreen. max response, %. AID 2314; in the data active = max response mostly above about 13%, no sharp cut-off; inactive = mostly below about 14%; note: read at 38.3 µM for the half of the compounds with a filed dose
Shiga toxin inh: Shiga toxin inhibition. Vero cells, Shiga toxin protein synthesis inhibition reporter. inhibition, % at 38.7 µM. 290,000 compounds, 9.2% hits. AID 2315; in the data active = inhibition mostly above about 28%, no sharp cut-off; inactive = mostly below about 43%
Pf growth 96h: P. falciparum growth inhibition at 96 hour, primary screen for plastid delayed-death inhibitors. P. falciparum luciferase reporter growth, 96 h. Potency, µM (doses to about 28.7 µM), usual class: inhibitors. 320,000 compounds, 6.9% hits. AID 504834
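Cell-based qHTS: luciferase-tagged P. falciparum in erythrocytes (2% hematocrit, 0.05% parasitemia final) incubated with compounds for 96 hours, 37 C, 5% CO2; luciferase detection reagent then added and luminescence measured.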
Hits are given with their value; 0 = inactive; ? = inconclusive; - = no result given; [ ] = another dose, or the depositor's remark. Unless noted, calls come from the whole dose curve; as a rule, active = well fitted inhibition curve with a large enough effect; inconclusive = small, poorly fitted or top-dose-only effect, or another doubt; inactive = no such curve, though single readings can be large or run the other way.

SMILES | Pf growth 48h | Cycloheximide cs | Shiga toxin inh | Pf growth 96h
CC(=O)Nc1ccc2nc(SCC(=O)Nc3ccc(N4CCOCC4)c(Cl)c3)sc2c1 | 0 | 69 | 98 | 0
O=C1NC2(CCCC2)Oc2ccccc21 | 0 | 0 | 0 | 0
C/C(=N\NS(=O)(=O)c1ccc(C(C)(C)C)cc1)c1ccccc1 | 0 | 0 | 0 | ?
O=C1CN(C(=S)Nc2ccccc2Cl)CCN1 | 0 | 0 | 0 | 0
Cc1ccc2cc3cc(C(=O)N4CCN(C(=O)c5ccco5)CC4)sc3nc2c1 | ? | 18.9 | 0 | 0
Cc1sc2ncnc(SCC(=O)N3CCCC(C(F)(F)F)C3)c2c1C (stereo not drawn) | 0 | 0 | 0 | 0
COc1cc(O)oc1C=Nc1ccc(Cl)cc1Cl | ? | 27.8 | 35.3 | 0
OC(COc1ccc2ccccc2c1)CN1CCN(c2ccc(F)cc2)CC1 (stereo not drawn) | 0 | 0 | 0 | 0
C=CCNc1nc2ccccc2nc1NS(=O)(=O)c1ccc(Br)cc1 | 0 | 0 | 0 | 0
CC(/C=C/C=C/c1ccccc1)=N/NC(=O)c1ccc2c(c1)OCCO2 | 0 | 31 | 63 | 0
CCc1cccc(C)c1NC(=S)NCCc1c(C)[nH]c2ccc(C)cc12 | ? | 0 | 0 | 15µM
O=C(Nc1ccc(F)cc1F)c1c(C(F)(F)F)ccnc1Oc1cccc(C(F)(F)F)c1 | 15µM | 0 | 0 | 10µM
Clc1cccc(Cl)c1/C=C/c1nc2ccccc2[nH]1 | ? | 31 | 78 | 0
O=C(O)[C@@H]1CCCN1S(=O)(=O)c1cccc2cccnc12 | 0 | - | - | 0
COc1ccc(/C=N/NC(=O)c2ccccc2O)cc1Cn1cc([N+](=O)[O-])cn1 | 0 | 23.6 | 0 | 0
CC(C)(C)c1ccc(C(CC(=O)O)NC(=O)Cc2ccc(Cl)cc2)cc1 (stereo not drawn) | 0 | 0 | 0 | 0
COC(=O)CNC(=O)CNC(=O)c1nn(-c2ccc(OC)c(OC)c2)c(=O)c2ccccc12 | 0 | 0 | 0 | 0
COc1ccc(CCNC(=O)C23CN(Cc4ccccc4)CC2C(c2ccc([N+](=O)[O-])cc2)=NO3)cc1 (stereo not drawn) | 5.2µM | 0 | 0 | ?
CSc1ccccc1NC(=O)COC(=O)c1ccccc1O | 0 | 0 | 0 | 0
COc1ccc(/C=N/n2cnnc2)cc1Br | 0 | 0 | 0 | 0
COc1cccc(-n2c([S-])c(C(=O)Nc3ccc(C(F)(F)F)cc3)[n+]3ccccc23)c1 | ? | 0 | 0 | 0
COc1ccc(/C=N\NC(=O)c2ccccc2Cl)cc1COc1c(F)c(F)c(F)c(F)c1F | 0 | 0 | 0 | 0
OC(CNCc1ccco1)Cn1c2ccccc2c2ccccc21 (stereo not drawn) | 2.3µM | 0 | 0 | 0
O=C(N/N=C\c1ccco1)c1cncc(Br)c1 | 0 | 0 | 0 | 0
Cc1noc(C)c1C(=O)Nc1cc(S(=O)(=O)N2CCCCC2)ccc1N(C)C | ? | - | - | 0
SMILES | Pf growth 48h | Cycloheximide cs | Shiga toxin inh | Pf growth 96h
Cc1ccc(S(=O)(=O)NC2CCCCCCC2)cc1 | 0 | 0 | 0 | 8.3µM
Cc1nc2ccc(NC(=S)N3CCCC3)cc2nc1C | 0 | 0 | 0 | ?
COc1cc2cc(CCOC(=O)c3ccc(C#N)cc3)oc(=O)c2cc1OC | 0 | - | - | ?
CCOC(=O)Cn1c(=NC(=O)c2ccc([N+](=O)[O-])s2)sc2ccccc21 | 9.3µM | 0 | 0 | 3.7µM
Cc1cc(=O)[nH]c(SCc2nc3ccc([N+](=O)[O-])cc3[nH]2)n1 | 0 | 0 | 0 | ?
COc1ccc(CCNC(=O)c2ccc3c(c2)NC(=O)C(CSCc2cc(C)ccc2C)N3)cc1OC (stereo not drawn) | 0 | 0 | 0 | 0
CCCc1nc(-c2cc3ccc(C)cc3[nH]c2=O)no1 | 0 | 23 | 59 | 3.7µM
COCCCNC(=O)C(C#N)c1nc2ccccc2nc1N1CCCC1 (stereo not drawn) | 8.28µM | 0 | 0 | 7.38µM
CCC(c1nnnn1Cc1ccc(OC)cc1)N1CCN(C(=O)c2ccco2)CC1 (stereo not drawn) | 0 | 0 | 0 | 0
Cc1cccc(NC(=O)NCc2ccc3c(c2)OCO3)c1 | 0 | 39 | 79 | ?
Cc1cc(C)cc(NC(=O)COc2ccc3c(C)c(Cc4ccccc4)c(=O)oc3c2)c1 | 8.3µM | 0 | 0 | ?
O=C(Cc1ccccc1)O/N=C1\CCCc2ccccc21 | 0 | 0 | 0 | 0
N#C/C(=C\c1ccccc1)C(=O)NC1CC1 | 0 | 0 | 0 | 0
CCCCn1c(N)c(N(CCOC)C(=O)c2cnc(C)cn2)c(=O)[nH]c1=O | 0 | - | - | 0
O=C(COc1ccc2c3c(c(=O)oc2c1)CCC3)NCc1cccnc1 | 0 | 0 | 0 | ?
Cc1nc(NC2=NCN(Cc3ccccc3)CN2)nc2ccccc12 | ? | 0 | 0 | 0
O=C(CN(c1ccc(F)cc1)S(=O)(=O)c1ccc2c(c1)OCCO2)NCc1ccccn1 | 0 | 0 | 0 | -
Cc1ccc2nc(NC(=S)NC(=O)c3cccs3)sc2c1 | 0 | 47.5 | 102.0 | 0
Cc1ccc(CSc2cc(C)[nH]c(=O)n2)cc1 | 0 | 0 | 26 | 0
COc1ccc(NC(=O)CSc2nnc(-c3cccc(O)c3)o2)cc1 | 0 | 0 | 0 | 0
COCCn1c(CN2CCN(C(c3ccccc3)c3ccccc3)CC2)nc2c1c(=O)n(C)c(=O)n2C | 2.62µM | 0 | 0 | 0
CCOc1ccc(-c2[nH]nc3c2C(c2ccc4c(c2)OCO4)C(C#N)=C(N)O3)cc1OC (stereo not drawn) | 0 | 0 | 0 | 13µM
Oc1[nH]c2ccc(Br)cc2c1N=NC(=S)N1CCOCC1 | 0.83µM | 0 | 0 | 0.41µM
COCCNC(=O)Cn1nc(-c2ccccc2C)ccc1=O | 0 | 0 | - | ?
CCN(CCNC(=O)CN(C)S(=O)(=O)c1cccc2nsnc12)c1ccccc1 | - | 0 | 0 | 11.7µM
SMILES | Pf growth 48h | Cycloheximide cs | Shiga toxin inh | Pf growth 96h
C/C(=N/NC(=O)c1ccc2nc[nH]c2c1)c1cccs1 | 0 | 38.5 | 55.1 | 0
CC(NC(=O)CCC(=O)N1CCCCCC1)c1ccccc1 (stereo not drawn) | ? | 0 | 0 | 0
CCN(CC)S(=O)(=O)c1ccc(C(=O)NCCOC(=O)c2ccc(F)cc2F)cc1 | 0 | 0 | 0 | ?
Cc1ccn2c(C=O)c(-c3ccc(F)cc3)c(C=O)c2c1 | 0 | 28 | 0 | ?
O=C(COc1ccc2ccccc2c1)Nc1ccccc1C(=O)O | 0 | 20 | 0 | 0
O=C(Nc1cccc(Cl)c1)Nn1cnnc1 | 0 | 0 | 0 | 0
CC1CCCCC1NC(=O)CSc1nnnn1C (stereo not drawn) | 0 | - | - | 0
N#CC1=C2N=C(N)c3ccccc3N2C2=C(C(=O)CCC2)C1c1ccccc1F (stereo not drawn) | 0 | 0 | 0 | ?
O=C(NC1CCCCC1)c1c2c(nc3ccccc13)CCC2 | 0 | 0 | 0 | 0
CC1(C)CC(=O)c2sc(NC(=O)CCS(=O)(=O)c3ccccc3)nc2C1 | 0 | 30 | 0 | 0
CC(=N/O)/C(C)=N\NC(=O)c1ccccn1 | ? | 0 | 0 | 0
O=C(COc1ccc(F)cc1)Nc1cc(S(=O)(=O)N2CCCCC2)ccc1N1CCCCC1 | 3.7µM | - | - | 7.38µM
O=C(Nc1ccccc1F)n1ncc2cc(Cl)ccc21 | 0 | 12 | 0 | 0

Compound activity from PubChem.
